Here are results for 11 compounds from ChEMBL document CHEMBL3988442, “University of Dundee, Small-Polar-MMV Screening Library” (2021).

For some of these results: Potency and affinity values are given separately.

What all share (design): scale not given: direction of the effect not stated beside the values
In test [1] the target is Protein translocase subunit SecA (Escherichia coli (strain K12)) (UniProt P10408). Briefly: Assay to Identify E. coli SecA ATPase Inhibitors. The test is classed as functional. Particulars: 30 µM.
The target in test [2] is T1, Ubiquitin-activating enzyme e1, putative (Leishmania donovani (strain BPK282A1)) (UniProt E9BSI1).
T1 sequence (whole entry): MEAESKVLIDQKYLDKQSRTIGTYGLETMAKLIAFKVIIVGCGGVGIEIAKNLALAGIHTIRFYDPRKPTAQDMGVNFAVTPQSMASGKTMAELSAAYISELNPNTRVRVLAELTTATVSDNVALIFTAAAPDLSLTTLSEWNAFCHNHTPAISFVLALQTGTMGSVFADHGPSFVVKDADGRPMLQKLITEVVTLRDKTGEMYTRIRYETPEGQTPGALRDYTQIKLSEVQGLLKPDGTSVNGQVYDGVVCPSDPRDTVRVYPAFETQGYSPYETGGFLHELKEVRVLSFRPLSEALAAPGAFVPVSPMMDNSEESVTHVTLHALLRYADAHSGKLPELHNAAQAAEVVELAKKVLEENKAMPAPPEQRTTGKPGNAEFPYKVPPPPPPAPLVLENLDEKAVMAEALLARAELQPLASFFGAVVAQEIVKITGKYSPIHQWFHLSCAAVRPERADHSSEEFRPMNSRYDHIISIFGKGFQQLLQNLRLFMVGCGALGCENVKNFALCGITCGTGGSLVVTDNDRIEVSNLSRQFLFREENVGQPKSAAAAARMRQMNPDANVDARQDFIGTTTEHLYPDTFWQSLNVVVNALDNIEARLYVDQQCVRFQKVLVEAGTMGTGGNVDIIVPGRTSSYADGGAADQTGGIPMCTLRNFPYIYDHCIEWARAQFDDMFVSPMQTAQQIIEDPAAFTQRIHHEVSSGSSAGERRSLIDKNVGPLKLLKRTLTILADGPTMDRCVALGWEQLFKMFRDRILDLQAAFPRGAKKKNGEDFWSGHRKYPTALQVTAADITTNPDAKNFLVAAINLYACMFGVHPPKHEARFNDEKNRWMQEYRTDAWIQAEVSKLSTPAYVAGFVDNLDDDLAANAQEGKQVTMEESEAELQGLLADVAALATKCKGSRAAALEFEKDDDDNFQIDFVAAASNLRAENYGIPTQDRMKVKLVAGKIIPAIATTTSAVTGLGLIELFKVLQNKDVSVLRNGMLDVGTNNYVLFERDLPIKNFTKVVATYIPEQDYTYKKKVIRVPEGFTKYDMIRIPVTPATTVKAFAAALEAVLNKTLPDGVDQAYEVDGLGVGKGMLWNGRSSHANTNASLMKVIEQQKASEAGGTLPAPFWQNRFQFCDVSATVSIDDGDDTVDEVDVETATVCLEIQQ
Briefly: Leishmania donovani Ubiquitin Activating Enzyme (LdE1). Particulars: 30 µM. The format is functional.

The target of test [3] is AMP-activated protein kinase, AMPK (Homo sapiens) (UniProt P54646+O43741+P54619+Q9UGJ0+Q9Y478+Q13131+Q9UGI9). Briefly: AMP-dependent Kinase enzyme assay. An in vitro enzyme assay that detects ADP turnover that is directly proportional to AMPK activity. This uses naive AMPK that is activated during the assay with MK-8722. The test is classed as functional. Conditions: 30 µM.

Test [4] deals with Sialic acid-binding Ig-like lectin 9 (Homo sapiens) (UniProt Q9Y336). Briefly: Hs-Siglec9 ALPHAscreen SOP 20170721. Conditions: 10 µM.
Test [5] deals with Trypanosoma cruzi. The experiment in a line: Trypanosoma cruzi phosphomannomutase and mannose-1-phosphate guanylyltransferase assay. The format is functional. Particulars: 10 µM.
In test [6] the target is T2, Arginase-2, mitochondrial (Homo sapiens) (UniProt P78540).
T2 sequence (whole entry): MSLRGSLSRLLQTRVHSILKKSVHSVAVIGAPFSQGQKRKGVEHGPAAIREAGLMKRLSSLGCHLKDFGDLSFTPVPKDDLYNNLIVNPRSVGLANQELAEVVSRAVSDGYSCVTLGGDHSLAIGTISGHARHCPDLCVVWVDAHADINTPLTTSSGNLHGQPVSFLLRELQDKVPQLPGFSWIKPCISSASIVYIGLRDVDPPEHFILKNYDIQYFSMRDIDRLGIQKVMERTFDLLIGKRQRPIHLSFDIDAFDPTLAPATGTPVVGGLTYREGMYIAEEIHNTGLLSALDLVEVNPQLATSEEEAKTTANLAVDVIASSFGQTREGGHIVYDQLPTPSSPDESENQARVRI
The experiment in a line: in vitro enzyme assay to detect the production of urea directly proportional to the activity of Arginase II. Also: in the data most compounds retested in dose-response had high values. Particulars: 33.3 µM. The format is functional.

In test [7] the target is T3, Proteasome subunit beta (Trypanosoma cruzi) (UniProt O96673).
T3 sequence (whole entry): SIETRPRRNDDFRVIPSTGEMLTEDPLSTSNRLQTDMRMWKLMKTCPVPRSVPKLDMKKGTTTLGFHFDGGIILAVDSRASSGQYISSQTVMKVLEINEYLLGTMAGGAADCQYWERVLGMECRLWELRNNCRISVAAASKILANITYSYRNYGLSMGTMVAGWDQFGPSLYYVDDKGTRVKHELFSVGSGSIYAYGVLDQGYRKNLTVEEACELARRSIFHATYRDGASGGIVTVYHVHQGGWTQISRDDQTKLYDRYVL
Briefly: Trypanosoma cruzi proteasome chymotrypsin-like activity (TcProtChymo) assay. Also: in the data most compounds retested in dose-response had high values. Conditions: 9.37 µM. The format is functional.

The species named for test [8] is Homo sapiens. Briefly: To identify inhibition of the IFN signalling (Jak-Stat) pathway via expression of an eGFP reporter gene under the control of an IFN-stimulated response element (ISRE) containing MxA promoter. Conditions: 30 µM. The test is classed as functional. Background: In a reporter assay the amount or activity of a reporter protein is the signal.
In test [9] the target is T4, Tyrosyl-tRNA synthetase, putative (Trypanosoma cruzi (strain CL Brener)) (UniProt Q4DSP6).
T4 sequence (whole entry): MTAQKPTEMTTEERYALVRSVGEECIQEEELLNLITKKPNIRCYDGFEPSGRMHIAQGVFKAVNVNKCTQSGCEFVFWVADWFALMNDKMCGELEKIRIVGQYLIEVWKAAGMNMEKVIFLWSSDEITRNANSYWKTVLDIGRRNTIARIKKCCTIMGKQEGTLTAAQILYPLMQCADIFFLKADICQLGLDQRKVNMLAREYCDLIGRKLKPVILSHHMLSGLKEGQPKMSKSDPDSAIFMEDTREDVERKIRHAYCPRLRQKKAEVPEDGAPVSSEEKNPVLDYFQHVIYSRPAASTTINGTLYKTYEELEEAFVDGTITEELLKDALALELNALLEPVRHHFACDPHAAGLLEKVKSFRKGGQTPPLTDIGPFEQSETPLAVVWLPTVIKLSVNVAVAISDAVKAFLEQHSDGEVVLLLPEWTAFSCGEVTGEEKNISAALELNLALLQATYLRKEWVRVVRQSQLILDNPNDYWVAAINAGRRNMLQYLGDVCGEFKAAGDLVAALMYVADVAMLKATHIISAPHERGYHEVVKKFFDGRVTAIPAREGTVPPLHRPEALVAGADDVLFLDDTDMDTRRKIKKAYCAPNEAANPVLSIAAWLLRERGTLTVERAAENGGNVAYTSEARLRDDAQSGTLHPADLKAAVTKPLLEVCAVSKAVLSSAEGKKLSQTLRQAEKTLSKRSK
Briefly: Trypanosoma cruzi tyrosyl tRNA synthetase (TcYRS) _High Tyrosine SOP. Also: in the data most compounds retested in dose-response had high values. The format is functional. Conditions: 30 µM.

Test [10] has as its target T4, Tyrosyl-tRNA synthetase, putative (Trypanosoma cruzi (strain CL Brener)). The experiment in a line: Trypanosoma cruzi tyrosyl tRNA synthetase (TcYRS) SOP. The format is functional. Particulars: 30 µM.
Test [11] deals with Chromo domain-containing protein 1 (Saccharomyces cerevisiae (strain ATCC 204508 / S288c) (Baker's yeast)) (UniProt P32657). Briefly: ScCHD-1 Enzyme Inhibition Assay. Also: in the data most compounds retested in dose-response had high values. The format is functional. Conditions: 30 µM.
Sequence of Chromo domain-containing protein 1 (Saccharomyces cerevisiae (strain ATCC 204508 / S288c) (Baker's yeast)) (P32657 whole entry, the tested form may be a part): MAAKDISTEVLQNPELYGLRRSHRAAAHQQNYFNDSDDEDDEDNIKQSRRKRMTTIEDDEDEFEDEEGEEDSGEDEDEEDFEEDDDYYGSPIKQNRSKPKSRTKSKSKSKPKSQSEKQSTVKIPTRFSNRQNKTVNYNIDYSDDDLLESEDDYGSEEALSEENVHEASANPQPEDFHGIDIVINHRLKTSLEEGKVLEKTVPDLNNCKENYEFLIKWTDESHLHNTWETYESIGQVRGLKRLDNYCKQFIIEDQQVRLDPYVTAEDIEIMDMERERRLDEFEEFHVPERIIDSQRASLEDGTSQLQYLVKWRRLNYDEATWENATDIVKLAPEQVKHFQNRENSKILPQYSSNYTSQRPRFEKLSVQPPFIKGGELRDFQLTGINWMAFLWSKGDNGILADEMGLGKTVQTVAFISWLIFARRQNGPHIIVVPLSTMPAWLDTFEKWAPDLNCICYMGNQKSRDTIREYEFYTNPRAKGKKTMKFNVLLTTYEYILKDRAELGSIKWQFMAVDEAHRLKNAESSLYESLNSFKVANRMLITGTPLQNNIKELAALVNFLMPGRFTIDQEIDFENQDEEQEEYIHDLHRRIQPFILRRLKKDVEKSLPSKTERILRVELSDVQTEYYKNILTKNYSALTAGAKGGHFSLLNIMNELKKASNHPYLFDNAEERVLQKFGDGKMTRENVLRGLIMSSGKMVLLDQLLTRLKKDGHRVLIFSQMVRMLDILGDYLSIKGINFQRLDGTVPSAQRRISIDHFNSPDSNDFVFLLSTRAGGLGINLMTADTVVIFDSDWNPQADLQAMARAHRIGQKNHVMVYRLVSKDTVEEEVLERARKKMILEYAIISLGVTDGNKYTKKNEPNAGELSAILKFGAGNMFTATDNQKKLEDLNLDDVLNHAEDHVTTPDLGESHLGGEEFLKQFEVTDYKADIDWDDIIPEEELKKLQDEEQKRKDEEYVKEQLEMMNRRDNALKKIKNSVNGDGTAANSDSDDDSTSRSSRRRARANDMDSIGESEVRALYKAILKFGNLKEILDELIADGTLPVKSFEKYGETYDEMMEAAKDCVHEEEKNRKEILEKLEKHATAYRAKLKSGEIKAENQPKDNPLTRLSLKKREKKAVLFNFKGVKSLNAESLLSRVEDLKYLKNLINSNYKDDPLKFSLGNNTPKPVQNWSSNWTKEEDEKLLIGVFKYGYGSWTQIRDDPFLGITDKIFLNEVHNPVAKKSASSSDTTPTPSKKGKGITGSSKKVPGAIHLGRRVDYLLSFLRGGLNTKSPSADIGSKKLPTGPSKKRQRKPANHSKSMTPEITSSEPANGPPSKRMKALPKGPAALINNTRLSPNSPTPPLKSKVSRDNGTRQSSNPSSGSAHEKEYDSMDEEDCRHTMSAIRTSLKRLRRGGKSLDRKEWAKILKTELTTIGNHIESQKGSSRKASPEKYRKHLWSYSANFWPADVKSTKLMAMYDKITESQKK

Sequence of Sialic acid-binding Ig-like lectin 9 (Homo sapiens) (Q9Y336 whole entry): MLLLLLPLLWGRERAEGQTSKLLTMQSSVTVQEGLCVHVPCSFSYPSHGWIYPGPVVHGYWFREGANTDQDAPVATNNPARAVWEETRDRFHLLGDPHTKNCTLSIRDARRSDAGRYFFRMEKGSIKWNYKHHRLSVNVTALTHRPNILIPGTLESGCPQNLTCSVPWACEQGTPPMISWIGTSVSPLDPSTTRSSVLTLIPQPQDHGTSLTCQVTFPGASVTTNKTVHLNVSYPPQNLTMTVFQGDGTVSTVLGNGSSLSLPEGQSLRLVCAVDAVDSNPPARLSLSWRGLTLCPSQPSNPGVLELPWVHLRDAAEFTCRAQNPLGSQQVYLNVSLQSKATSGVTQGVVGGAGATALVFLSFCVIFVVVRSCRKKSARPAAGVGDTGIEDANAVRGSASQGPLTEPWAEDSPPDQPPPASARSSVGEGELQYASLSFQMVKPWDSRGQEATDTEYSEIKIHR
Sequence of Protein translocase subunit SecA (Escherichia coli (strain K12)) (P10408 whole entry): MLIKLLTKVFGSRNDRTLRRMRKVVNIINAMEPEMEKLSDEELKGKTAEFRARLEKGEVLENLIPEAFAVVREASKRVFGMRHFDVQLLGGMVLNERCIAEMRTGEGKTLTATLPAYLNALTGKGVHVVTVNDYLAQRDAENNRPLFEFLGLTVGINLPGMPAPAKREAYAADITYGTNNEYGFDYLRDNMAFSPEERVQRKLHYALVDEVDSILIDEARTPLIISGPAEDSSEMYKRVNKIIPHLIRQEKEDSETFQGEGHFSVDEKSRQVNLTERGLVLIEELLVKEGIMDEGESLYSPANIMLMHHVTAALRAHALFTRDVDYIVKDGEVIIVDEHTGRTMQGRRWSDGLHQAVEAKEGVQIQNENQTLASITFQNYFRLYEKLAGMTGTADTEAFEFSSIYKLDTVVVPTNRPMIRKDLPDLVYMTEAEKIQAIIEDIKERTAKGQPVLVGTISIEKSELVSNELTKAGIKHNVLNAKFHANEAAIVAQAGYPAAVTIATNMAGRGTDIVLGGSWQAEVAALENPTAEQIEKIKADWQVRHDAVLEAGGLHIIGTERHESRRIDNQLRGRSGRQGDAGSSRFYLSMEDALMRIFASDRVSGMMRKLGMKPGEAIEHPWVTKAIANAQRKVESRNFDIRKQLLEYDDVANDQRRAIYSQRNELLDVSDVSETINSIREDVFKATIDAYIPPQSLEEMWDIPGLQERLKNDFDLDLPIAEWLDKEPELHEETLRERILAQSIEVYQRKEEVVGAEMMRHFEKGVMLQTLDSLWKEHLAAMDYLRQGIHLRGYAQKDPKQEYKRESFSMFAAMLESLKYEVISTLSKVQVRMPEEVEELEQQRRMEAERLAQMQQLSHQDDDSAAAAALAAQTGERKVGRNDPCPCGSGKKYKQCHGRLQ

In the case of `CCN1CCC(CNCc2cc(OC)ccc2OC)C1` (stereo unspecified), the Percent Effect is -3.32% in [1]; 0% in [2]; -0.832% in test [3]; -3.34% in test [4]; -5.66% in [5]; 0.417% in test [6]. Further, the Percent Effect in test [7] was 6.17%; in test [8], 0.331%; in test [9], 0.99%; in test [10] it was 1.22%; in [11], -0.855%.

Turning to `O=C(c1cccc(CNS(=O)(=O)c2ccccc2F)c1)N1CCCC1`, the Percent Effect in [1] is -3.56%; in test [2], 15.6%; in test [3] it was 1.76%; in [4], 3.25%; in [5] it was 2.25%; in test [6], 0.21%. The Percent Effect was 5.25% in test [7]; 24.1% in test [8]; 5.71% in test [9]; 18.8% in test [10]; -5.99% in test [11].

Consider `Cc1cnn(CC(C)NCc2ccc(OCc3ccncc3)cc2)c1` (stereo unspecified), for which the Percent Effect in test [1] is -5.11%; in [2], -1.27%; in [3], 4.3%; in test [4], -6.57%; in [5], -6.67%; in test [6], -3.66%. In addition, the Percent Effect was 9.95% in test [7]; 24.2% in test [8]; 5.21% in test [9]; 5.06% in test [10]; -25.8% in [11].

On to `CC(C)N(C)Cc1cn2c(n1)CN(Cc1ccsc1)CC2`, for which the Percent Effect was 5.48% in test [1]; 11% in test [2]; 1.28% in [3]; 6.24% in test [4]; -5.56% in [5]; -3.19% in [6]. The Percent Effect turned out to be 9.33% in test [7]; 18.4% in test [8]; 7.29% in [9]; 8.64% in test [10]; 2.73% in test [11].

Consider `Cc1noc(C)c1-c1cccc(CC2CCN(C(=O)c3cc[nH]n3)C2)n1` (stereo unspecified), for which the Percent Effect in test [1] is -2.86%; in test [2], 10.7%; in test [3], 9.02%; in test [4], 7.09%; in [5], -2.95%; in test [6] it was -1.17%. The Percent Effect in test [7] was 8.72%; in test [8], 15.2%; in [9], 4.25%; in test [10], 8.97%; in test [11] it was -0.89%.

With `CC(NC(=O)CCOc1ccccc1Cl)c1nnc2n1CCC2` (stereo unspecified), the Percent Effect in test [1] was -2.36%; in test [2], 10.8%; in test [3] it was -3.16%; in test [4], -0.604%; in test [5] it was 6.51%; in test [6], -2%. Further, the Percent Effect in test [7] was 5.77%; in [8], 6.7%; in test [9], 5.42%; in test [10] it was 16.1%; in [11], -6.83%.

Consider `CC(C)N(C)Cc1cnc2n1CCN(C(=O)NC1CCCC1)C2`, for which the Percent Effect in test [1] was -1.5%; in [2], 0%; in test [3], 9.85%; in test [4], -1.01%; in [5], -7.09%; in test [6], 3.96%. Moreover, the Percent Effect in test [7] is 13.7%; in test [8], 7.83%; in test [9] it was 1.06%; in test [10], 1.28%; in test [11] it was 0.39%.

For the compound `COc1cc(C(=O)N(Cc2ccco2)C2CC2)cc2c1OCCO2`, the Percent Effect in test [1] was -0.29%; in test [2], -2.63%; in test [3], 8.94%; in [4], 6.17%; in test [5], -1.46%; in test [6], -5.92%. Also, the Percent Effect was 6.81% in test [7]; 6.99% in test [8]; 2.13% in test [9]; 2.6% in test [10]; 0.909% in [11].

Take `CCOc1ccc(Cl)cc1C1CCCN1` (stereo unspecified): the Percent Effect in [1] was -3.13%; in test [2] it was 10.5%; in test [3], 4%; in [4], 1.21%; in [5] it was 3.21%; in test [6] it was -11.8%. The Percent Effect in [7] was 13.5%; in [8], 2.15%; in test [9], 0%; in test [10], 7.79%; in test [11], -2.96%.

Turning to `CC(c1cccnc1)N(C)Cc1csc(-c2ccccn2)n1` (stereo unspecified), the Percent Effect is -7.3% in [1]; 5.48% in test [2]; -12.1% in test [3]; 19.7% in test [4]; 6.66% in [5]; 3.64% in test [6]. The Percent Effect in test [7] was 5.86%; in test [8], 8.26%; in test [9] it was 5.38%; in [10], 15%; in [11] it was 92.8%.

For `CCOC[C@H]1CC[C@H]2[C@H](CCN2C(=O)c2ccncc2F)O1`, the Percent Effect in test [1] is -2.56%; in test [2], 2.7%; in test [3], 3.1%; in [4], -3.88%; in test [5], 1.07%; in test [6], 3.72%. For the same compound, the Percent Effect is 5.92% in test [7]; -17.8% in [8]; 2.15% in test [9]; 3.7% in test [10]; -2.81% in [11].
